Screening data from PubChem.
An excerpt weighted towards active compounds, which were near 3.8% of everything screened.
NALP1 inh: NALP1 inflammasome inhibitors in reconstituted yeast, colorimetric, S. cerevisiae, triplicate retest. S. cerevisiae NALP1/ASC/caspase-1 growth, X-gal OD620, 72 h. inhibition, % at 10 µM. 280,000 tested, 0.61% active; in the data active = inhibition mostly above about 24%, no sharp cut-off; inactive = mostly below about 32%
Hsp70 act: Hsp70 transcriptional activators, primary screen, cell-based, HeLa, Hsp70 promoter luciferase, luminescence, 10 µM; HeLa Hsp70 promoter luciferase reporter; scaled: vehicle 0, proteasome-inhibitor control 100%; activation, % at 10 µM; 200,000 tested, 0.04% active;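 active = activation above the mean across all tested compounds plus 3 SD, cutoff set per campaign, cut at about 5.5% in these data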;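 also: 100% = MG132 at 30 µM as the positive control and 0% = DMSO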
HSF1 inhib: HSF1 inhibitors in luciferase reporter cells, primary screen, cell-based, NIH3T3, luminescence. NIH3T3-HGL HSE-luciferase, MG132-induced, luminescence 8 h; stronger effect = lower value. activity change, negative = inhibition, % at 7.5 µM (by protocol). 300,000 tested, 0.77% active;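 active = more than half of replicate wells show activity change below -50%, luminescence cut by over half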;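 also: luciferase reports HSF-1 transcriptional activity via heat shock element; 0% = median of DMSO wells and -100% = zero luminescence signal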
p-CIP stab down: p/CIP-EGFP fusion destabilizers, primary screen, fluorescence, F442A cells; decrease of EGFP signal, % at 10 µM; 290,000 tested, 0.01% active; 16 h; AID 1984, 2009; Q05BA5;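 active = EGFP signal decrease of at least 30% at 10 µM or well 3 SD below plate mean, unless failing retest; inactive = the rest, including hits failing retest or dose response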
HSF-1 act: HSF-1 activators, primary screen, NIH3T3-HGL cells, MG132 stress, luminescence, single point. 300,000 tested, 1.7% active. NIH3T3-HGL HSF-1 luciferase reporter, 8 h; 100% = twice DMSO control signal. activation, % at 9 µM;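 active = mean replicate activation of at least 50% with a set share of replicates each reaching 50%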;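 also: 0% = median of the neutral control wells and 100% = twice that signal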
HSP90 refold inh: HSP90 inhibitors, primary screen, cell lysate, luminescence; Rabbit reticulocyte lysate, luciferase refolding luminescence, 3 h; AID 1789, 2009; inhibition, % at 5.6 µM; 290,000 tested, 0.91% active;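 active = inhibition above the screen-wide mean plus 3 SD, computed separately per campaign, cut at about 16% in these data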;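 also: 0% = DMSO wells and 100% = 60 µM geldanamycin wells; inhibitors lower the luminescence because luciferase stays unfolded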
HSP90 confirm: HSP90 inhibitors, confirmation, cell lysate, luminescence | shares compounds with HSP90 refold inh | rabbit reticulocyte lysate, luciferase refolding luminescence, 3 h | inhibition, % at 5.9 µM | 2,300 tested, 64% active | AID 1846, 2009; in the data active = inhibition above about 18%;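 also: 0% = vehicle wells and 100% = reference inhibitor wells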
luciferase ctr: firefly luciferase inhibitors, HSP90 counter-screen, confirmation, artefact control for HSP90 inhibitor project, biochemical, luminescence, triplicate | shares compounds with HSP90 refold inh | purified native firefly luciferase | inhibition, % at 5.9 µM | 2,300 tested, 48% active;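 active = inhibition above the mean inhibition of all tested sample wells plus 3 SD, cut at about 10% in these data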;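 also: 0% = DMSO with luciferase and 100% = wells lacking luciferase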
* marks the source's active call; other numbers are inactive results; ? = inconclusive; . = not tested or not shown.

SMILES	NALP1 inh	Hsp70 act	HSF1 inhib	p-CIP stab down	HSF-1 act	HSP90 refold inh	HSP90 confirm	luciferase ctr
Clc1ccc2nc(-c3ccc4c(c3)OCO4)cn2c1	5.8	-0.4	7.3	-2.1	44.8	23.6*	72.9*	70.9*
O=C(O)CCCCCNC(=O)OCC1c2ccccc2-c2ccccc21	-4.2	.	-8.5	-6.0	2.5	-2.9	.	.
CCC1c2ccc(C)n2CCN1C(=O)Nc1ccc(F)cc1 (configuration not stated)	15.4	0.1	10.2	-15.0	13.8	3.3	.	.
c1ccc2c(c1)Cn1nnnc1-2	21.0	0.1	-30.5	-12.2	-43.8	-2.1	.	.
Cc1noc2ncnc(N3CCCC3)c12	-7.1	0.6	-1.3	-6.7	-5.5	-1.5	.	.
Cc1nnc(NC(=O)c2cc3ccccc3o2)s1	-27.9	.	10.7	-0.5	11.4	-3.6	.	.
Cc1ccc(S(=O)(=O)/N=C(/NNC(=O)c2cccc(Cl)c2)c2ccccc2)cc1	0.3	.	15.7	-0.4	42.9	3.0	.	.
COc1cc(SC)ccc1C(=O)Nc1ncc(C)s1	-1.8	-0.6	-38.0	7.9	-46.1	80.5*	87.5*	84.8*
CCOCc1nnc(NC(=O)C2CCN(C(=O)c3ccco3)CC2)s1	10.5	.	-4.4	-16.9	5.7	1.5	.	.
CCCCOc1ccc(-c2ncc(C(=O)O)c(C)n2)cc1	10.3	0.5	-15.5	-11.5	-30.3	38.0*	63.1*	18.1*
COC(=O)c1ccc(-n2c(C)cc(-c3csc(NC(=O)c4ccc(S(=O)(=O)N(C)C)cc4)n3)c2C)cc1	21.9	-0.1	-13.1	1.5	-27.4	25.4*	24.4*	-9.4
COc1ccc(NC(=O)OC(CN2CCCCC2)C(F)(F)F)cc1 (configuration not stated)	21.1	0.2	-2.7	-11.6	4.7	18.1*	-3.6	-10.0
COc1ccc(C(=O)NCCc2cc3ccc(C)c(C)c3[nH]c2=O)cc1OC	9.9	-0.2	16.7	0.2	35.1	2.0	.	.
O=C1OCC(CO)(CO)N=C1NNc1ccccc1[N+](=O)[O-]	6.9	.	-19.4	-10.0	-32.3	21.1*	9.0	3.9
COc1ccc(/C=N/Nc2nnc(C)n2N)cc1OC	8.0	-0.2	26.6	-3.0	43.2	18.7*	1.2	-7.4
O=S(=O)(NC1CCCCC1)c1ccc(Br)s1	22.2	.	1.3	-7.5	-8.6	0.2	.	.
Brc1ccc(-c2nc(-c3ccccn3)no2)o1	-1.7	-0.1	-3.7	-8.1	1.6	44.5*	60.0*	55.1*
O=C(Nc1ccc(Br)cc1F)c1ccc2c(c1)OCCO2	7.6	.	-1.8	-3.7	25.0	54.5*	50.0*	41.0*
COc1ccc(C(=O)C2CCCN(Cc3ccc(C#CCCO)cc3)C2)cc1F (configuration not stated)	15.9	-0.1	.	1.5	.	-1.6	.	.
Brc1ccc(N=Nc2ccc3ccccc3n2)cc1	11.6	.	-0.9	-1.4	.	61.0*	94.9*	86.4*
O=C(C[n+]1ccc(/C=N/O)cc1)N(Cc1ccccc1)Cc1ccccc1	25.6	-0.2	-3.1	-0.1	-7.2	0.1	.	.
O=C(c1cc(-c2ccccn2)nc2ccc(Cl)cc12)N1CCN(CCc2ccccc2)CC1	-9.8	-0.2	-1.8	-6.2	4.3	3.6	.	.
O=C(N/N=C/c1cccnc1)c1ccc(NC(=O)c2ccc(Cl)cc2)cc1	6.2	.	20.7	1.5	7.4	19.5*	-5.3	-12.2
CCOC(=O)c1sc(N)c(C#N)c1CSc1nc2ccc(C)cc2[nH]1	15.0	-0.3	10.0	-28.3	14.8	18.4*	0.4	-4.9
O=C(c1ccc2c(c1)OCO2)C1CCCN(Cc2c(F)ccc(F)c2F)C1 (configuration not stated)	12.8	.	9.3	3.4	12.8	-7.4	.	.
SMILES	NALP1 inh	Hsp70 act	HSF1 inhib	p-CIP stab down	HSF-1 act	HSP90 refold inh	HSP90 confirm	luciferase ctr
Clc1ccc(-c2nc(-c3ccncc3)no2)c(Cl)c1	.	.	19.3	.	43.0	.	.	.
Nc1c(C(=O)OCC2CCCO2)c2nc3ccccc3nc2n1C1CCCC1 (configuration not stated)	6.2	-0.1	4.9	-4.3	21.0	17.2*	-1.7	-7.7
COCCNc1c(-c2cc3ccc(C)c(C)c3[nH]c2=O)nc2ccccn12	4.7	0.6	22.7	-9.0	43.1	21.2*	-6.5	-14.9
COc1cc(C(=O)NC23CC4CC(CC(C4)C2)C3)cc(OC)c1OC	0.1	.	-0.5	5.7	1.9	-1.1	.	.
OCCC1CN(CC2CCCCC2)CCN1CC1CCCCC1 (configuration not stated)	5.2	.	-0.6	2.2	5.5	-2.7	.	.
N/C(=N\OC(=O)c1cccc(F)c1)c1ccccn1	3.3	.	-13.4	-2.6	1.2	31.0*	16.1*	68.4*
COc1ccc2cc3cc(C(=O)N4CCN(C5CCCCC5)CC4)oc3nc2c1	4.5	.	3.0	0.7	17.2	2.7	.	.
COC(CNC(=O)c1cc(-c2ccncc2)nc2ccc(S(=O)(=O)N3CCOCC3)cc12)OC	-9.1	0.0	-8.3	7.2	-11.5	-3.4	.	.
CCN(CC)CCOC(=O)c1ccc(NC(=O)/C=C/c2cccs2)cc1	20.2	-0.2	-18.5	-12.4	-18.8	26.7*	6.0	-6.6
NC(=O)Cc1ncc(C(F)(F)F)cc1Cl	9.0	0.4	-2.3	-4.9	-0.3	24.5*	-1.1	-5.2
O=C(O)c1ccc(N/N=C/c2ccc(-c3ccccc3Cl)o2)cc1	-1.6	.	?	-16.9	-52.3	52.8*	60.0*	45.7*
Cc1cc(C)c(S(=O)(=O)N2CCN=C2c2ccccc2)cc1C	2.5	-0.2	-5.1	-9.8	-2.1	-1.8	.	.
COc1ccc(CN2CCN(Cc3c[nH]c4ccccc34)CC2)cc1	22.2	.	-3.4	-8.3	34.8	1.2	.	.
Cc1csc(NC(=O)c2cnc3ccccc3n2)n1	1.6	.	0.9	2.2	-1.2	43.4*	53.0*	39.7*
COc1ccc(NC(=O)c2ccc(COCC(F)(F)C(F)F)cc2)cc1	26.7	-0.2	-4.2	-29.2	11.1	18.9*	-2.6	-7.6
Nc1sc2c(c1C(=O)c1ccccc1)CCCC2	2.1	-0.1	13.0	-11.5	4.1	31.0*	10.6	1.2
COc1ccc(CCC(=O)N/N=C/c2ccc3c(c2)OCO3)cc1	.	.	1.4	.	5.1	.	.	.
O=C(NNC(=S)Nc1ccccc1C(F)(F)F)C1CC1	-31.9	.	1.7	-5.6	0.3	0.5	.	.
